This is an account of results in PubChem BioAssay AID588346 (National Center for Advancing Translational Sciences (NCATS), 2011).

Records with an inconclusive call do not appear. Activity calls are given as the source filed them. The call rests on the fitted dose curve; in most records, active means well fitted curve in the direction sought with a large enough effect; inconclusive means small, poorly fitted or top-dose-only effect, or another doubt; inactive means no such curve, though single readings can be large or run the other way.

A short description of this assay: qHTS Assay for Inhibitors of Histone Lysine Methyltransferase G9a: Hit Confirmation in b-rIgG Counterscreen. To be noted: AlphaScreen b-rIgG bead counterscreen, signal interference; series mostly up to 55.7 µM; activity change, negative = inhibition: at the top concentration. An excerpt: Methylated lysines, on the N-terminal tails of histone proteins serve as epigenetic markers to recruit factors that can then modify local chromatin structure to lead to functional consequences. G9a and other members of the SUV39 family of the SET domain-containing superfamily of histone lysine methyltransferases (HMT) have been identified to specifically methylate Lys9 of histone H3 (H3K9). G9a catalyzes the mono- and di-methylation of H3K9 in mammalian euchromatic regions, where the resulting H3K9me2 is indicative of transcriptional repression. […] The inhibition of G9a will result in transcriptional activation and work synergistically with DNA methyltransferase and histone deacetylase inhibitors, to kill cancer cells. This qHTS assay for identification of G9a inhibitors is a chemiluminescence based AlphaScreen (PerkinElmer). Methylation of biotinylated-histone peptide is measured through specific antibody-based detection, in conjunction with streptavidin-coated donor and anti-IgG antibody-coated acceptor beads. The method is particularly well suited for detection of inhibitors acting by the desired histone peptide competitive mechanism and is applicable to testing other HMTs. Although AlphaScreen has significant advantages with its utility in a variety of epigenetic target assays, the primary screening data provided in this deposition should be used with caution due to the prevalence of screening artifacts. Because an AlphaScreen counterscreen is highly recommended to be run against any putative actives to eliminate non specific artifacts, this assay was used as a counterscreen. Quinn et al. A chemiluminescence-based method for identification of histone lysine methyltransferase inhibitors. Mol Biosyst 6(5): 782-8. 2010. PMID: 20567762 [2] Baell,Holloway. New substructure filters for removal of pan assay interference compounds (PAINS) from screening libraries and for their exclusion in bioassays. J Med Chem. 53(7):2719-40. 2010. PMID: 20131845 NIH Chemical Genomics Center [NCGC] NIH Molecular Libraries Probe Production Network [MLPCN] MLPCN Grant: MH084681-02 Assay Submitter (PI): Structural Genomic Consortium - Toronto, Peter Brown
Biotinylated rabbit-IgG (b-rIgG) (Santa Cruz Biotechnology, Inc., Santa Cruz, CA) was added to 1,536-well plates in a 3 uL dispense. Compounds were added in a 23 nL pin-transfer step, and plates were incubated at room temperature for 15 min. Streptavidin-coated donor and anti-rIgG acceptor AlphaScreen beads were added (1 uL) for final concentrations of 20 ug/mL each bead and 1 nM b-rIgG, and plates read on the Envision after a 15 min incubation at room temperature in the dark.
A general note: Quantitative high-throughput screening tests each substance at several concentrations.
`Ic1ccc(N2CCN(Cc3c[nH]c4ncccc34)CC2)cc1`: the “activity change, negative = inhibition” value was 3.83% (inactive).
On to `O=c1c2ccccc2nc(COc2ccccc2)n1/N=C/c1c[nH]c2ccccc12`, for which the “activity change, negative = inhibition” value was 1.28% (inactive).
